The target in assay [1] is T1, Hexokinase-4 (Homo sapiens) + Glucokinase regulatory protein (Homo sapiens) (UniProt P35557+Q14397). As to the kind of experiment: qHTS assay for inhibitors of recombinant human GCK-GKRP interaction: ADP-Glo assay (AID 743206).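 Further: plate controls were DMSO plus enzyme for no effect and no enzyme for full effect.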 In outline:
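GST-GCK and FLAG-GKRP (15 nM each in the dispensed mix, with 2 uM S6P) react with 0.4 mM ATP and 5 mM glucose (final) in Hepes pH 7.6 for 60 min at room temperature. ADP is measured by ADP-Glo luminescence.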

For assay [2], the target named is T1, Hexokinase-4 (Homo sapiens) + Glucokinase regulatory protein (Homo sapiens). As to the kind of experiment: qHTS assay for inhibitors of recombinant human GCK-GKRP interaction: HTRF assay (AID 743207).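 Further: 0% = DMSO with GCK present and -100% = DMSO wells lacking GCK.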 In outline: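 HTRF read-out (ex 320 nm; 615/665 nm emission) after 60 min RT equilibration of 5 nM GST-GCK, 5 nM FLAG-GKRP, 2 uM S6P, compound and anti-FLAG/anti-GST detection antibodies; signal normalized between DMSO wells with and without GCK.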
Background: In qHTS, concentration-response curves come from the screen itself.

Assay [3] can be described thus: qHTS Assay for Identifying Gametocytocidal Compounds (AID 743244). Further: potency means the concentration at half of the fitted maximal effect.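 On max response: on the % scale 0 is the no-effect control and ±100 the full control effect; actives lower the fluorescent signal which means gametocytes are killed.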 Particulars: P. falciparum 3D7 stage III-V gametocytes, alamarBlue, 72 h; max response: stronger effect = lower value. The gist of the method: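 Compounds are pinned into medium, gametocytes (stage III–V, 3D7, 20,000 cells/well) added, and plates held 72 h at 37 °C in 5% CO2. AlamarBlue follows for 24 h before fluorescence reading.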

A short description of assay [4]: qHTS profiling of the MIPE4 collection as inhibitors of Plasmodium falciparum (3D7) proliferation (AID 743344; call rule not given here;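 further: scaled between DMSO vehicle wells and 0.29 µM artemisinin as full inhibition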). Particulars: P. falciparum 3D7 in erythrocytes, SYBR Green DNA fluorescence, 72 h; at 28.5 µM (top of the series) unless noted. In outline:
(§1)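 Erythrocytes infected with P. falciparum (0.3% parasitemia, 2.5% hematocrit) incubated with compounds 72 h at 37 C, 5% CO2. Lysis with saponin/Triton buffer containing SYBR Green I, overnight at room temperature in the dark; DNA fluorescence (485/535 nm) normalised to 0.29 uM artemisinin and DMSO.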

Assay [5] is described as follows: qHTS profiling of the MIPE4 collection as inhibitors of Plasmodium falciparum (DD2) proliferation (AID 743345; call rule not given here). Particulars: P. falciparum Dd2 in erythrocytes, SYBR Green DNA, 72 h; at 28.5 µM (top of the series) unless noted. In outline:
as §1

Assay [6] is described as follows: qHTS profiling of the MIPE4 collection as inhibitors of Plasmodium falciparum (DD2) proliferation (Rep 2) (AID 743346; call rule not given here). The following applies: P. falciparum Dd2 in erythrocytes, SYBR Green DNA, 72 h; at 28.5 µM (top of the series) unless noted. In outline: as §1
Assay [7] in a line: qHTS profiling of the MIPE4 collection as inhibitors of Plasmodium falciparum (HB3) proliferation (AID 743347; call rule not given here;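 further: plate controls were DMSO vehicle wells for no effect and artemisinin wells for full effect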). The following applies: P. falciparum HB3 in erythrocytes, SYBR Green DNA, 72 h; at 28.5 µM (top of the series) unless noted. The gist of the method:
as §1

Assay [8] is described as follows: High-throughput drug toxicity screening in the BPDCN cell line Gen2.2 (AID 1224824; call rule not given here;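 further: cells exposed to compounds for 48 h before reading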). The following applies: Gen2.2 BPDCN cells; at 45.8 µM (top of the series) unless noted. In outline: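 CellTiter-Glo luminescence after 48 h compound exposure of Gen2.2 cells; percent activity set with DMSO as 100% and bortezomib (9.2 uM final) as 0%. Cells seeded at 500 per well, RPMI + 10% FBS, 37 °C.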

Assay [9] in a line: High-throughput drug toxicity screening in the BPDCN cell line Cal-1 (AID 1224825; call rule not given here). The following applies: Cal-1 BPDCN cell viability, qHTS; at 45.8 µM (top of the series) unless noted. In outline: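 Exponentially growing Cal-1 cells, 500 per well in phenol red-free RPMI with 10% FBS, were exposed to compounds for 48 h at 37 °C, 5% CO2. Viability was read by CellTiter-Glo luminescence and normalised to DMSO (100%) and 9.2 uM bortezomib (0%).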

A short description of assay [10]: qHTS assay for measurement of the activity of small molecule inhibitors on Zika virus induced Caspase-3 activity in human iPSC derived neural progenitor cells (hNPCs) (AID 1224857). Further: % of control where 0% means no effect; nearly all actives have a fitted effect of over 65% in size. In outline:
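Pretreat hNPCs with compound 1 h; infect ZIKV 2 FFU/cell; 6 h 37 C, 5% CO2; Caspase-Glo 3/7, 30 min RT; luminescence; normalize to no-virus and virus-only wells.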

A short description of assay [11]: qHTS assay for measurement of the activity of small molecule inhibitors on Zika virus induced Caspase-3 activity in human astrocytoma cells (AID 1224859).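 Further: plate controls were ZIKV-infected untreated cells for no effect and uninfected cells for full effect.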 The gist of the method:
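Human SNB-19 astrocytoma cells in RPMI 1640 with 10% FBS receive compound one hour ahead of Zika virus at 2 FFU/cell. After 6 h infection, caspase-3/7 activity is detected by Caspase-Glo luminescence.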

A short description of assay [12]: qHTS Screen of the MIPE 4.0 Collection Against Ewings Sarcoma (TC71) (AID 1259253). Further: nearly all actives have a fitted effect of over 40% in size. Further: potency means the concentration at half of the fitted maximal effect. The gist of the method:
(§2)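 Compound titrations go onto adherent log-phase cells 4 h after seeding, incubate 48 h at 37C, then CellTiter-Glo luminescence reports viability relative to DMSO and cell-free controls.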

The nature of assay [13]: qHTS assay for cell viability of HEK293 cells (AID 743288). Further: on the % scale 0 is the no-effect control and ±100 the full control effect; nearly all actives have a fitted effect of over 50% in size. The following applies: ATP luminescence (CellTiter-Glo), 18 h; max response: stronger effect = lower value. In outline: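 Environmental chemicals tested in qHTS format against parental HEK293 cells; 18 h treatment, 37 C; read-out ATP luminescence (CellTiter-Glo), 30 min RT development.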
A short description of assay [14]: qHTS assay for cell viability of the p53RE-bla HCT-116 cell line (AID 743292). Further: on the % scale 0 is the no-effect control and ±100 the full control effect; nearly all actives have a fitted effect of over 55% in size. The gist of the method: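 ATP-based luminescent viability (CellTiter-Glo, 30 min RT) after 16 h compound treatment at 37 C of p53RE-bla HCT-116 cells, seeded at 4,000 cells/well and rested 5 h before dosing.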
A short description of assay [15]: qHTS Screen of the MIPE 4.0 Collection Against Ewings Sarcoma (RDES) (AID 1259252). Further: nearly all actives have a fitted effect of over 35% in size. Further: potency means the concentration at half of the fitted maximal effect. The gist of the method: as §2
Assay [16] can be described thus: qHTS Screen of the MIPE 4.0 Collection Against Ewings Sarcoma (EW8) (AID 1259255). Further: nearly all actives have a fitted effect of over 35% in size. Further: potency means the concentration at half of the fitted maximal effect.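 On viability: 100% = DMSO-treated cells and 0% = medium-only wells without cells.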 The gist of the method: as §2
The nature of assay [17]: qHTS Screen of the MIPE 4.0 Collection Against Ewings Sarcoma (TC32) (AID 1259256). Further: nearly all actives have a fitted effect of over 45% in size. Further: potency means the concentration at half of the fitted maximal effect. The gist of the method:
as §2

Assay [18] is described as follows: qHTS profiling for inhibitors of Plasmodium falciparum (3D7) proliferation (AID 743322; call rule not given here;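 further: infected erythrocytes exposed to compound for 72 h before lysis; 100% = DMSO vehicle wells and 0% = 0.29 µM artemisinin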). The following applies: P. falciparum 3D7 proliferation, at 28.7 µM (top of the series). In outline: as §1
Assay [19] can be described thus: qHTS profiling for inhibitors of Plasmodium falciparum (DD2) proliferation (AID 743323; call rule not given here). The following applies: at 28.7 µM (top of the series), lower = more inhibition. The gist of the method: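 P. falciparum Dd2-infected erythrocytes (0.3% parasitemia, 2.5% hematocrit) exposed 72 h at 37 C, 5% CO2. Lysis with SYBR Green, overnight at room temperature, fluorescence 485/535 nm; normalized to 0.29 uM artemisinin and DMSO.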

“And” between values parts separate entries of the source, which are not always exact repeats. Identical values can stand only once. Results filed as inconclusive are left out. The source made the active and inactive calls. Unless noted, the call rests on the fitted dose curve; in most records, active means well fitted curve in the direction sought with a large enough effect; inconclusive means small, poorly fitted or top-dose-only effect, or another doubt; inactive means no such curve, though single readings can be large; an effect the other way counts as inactive or inconclusive.

T1 sequence (P35557 whole entry, looked up): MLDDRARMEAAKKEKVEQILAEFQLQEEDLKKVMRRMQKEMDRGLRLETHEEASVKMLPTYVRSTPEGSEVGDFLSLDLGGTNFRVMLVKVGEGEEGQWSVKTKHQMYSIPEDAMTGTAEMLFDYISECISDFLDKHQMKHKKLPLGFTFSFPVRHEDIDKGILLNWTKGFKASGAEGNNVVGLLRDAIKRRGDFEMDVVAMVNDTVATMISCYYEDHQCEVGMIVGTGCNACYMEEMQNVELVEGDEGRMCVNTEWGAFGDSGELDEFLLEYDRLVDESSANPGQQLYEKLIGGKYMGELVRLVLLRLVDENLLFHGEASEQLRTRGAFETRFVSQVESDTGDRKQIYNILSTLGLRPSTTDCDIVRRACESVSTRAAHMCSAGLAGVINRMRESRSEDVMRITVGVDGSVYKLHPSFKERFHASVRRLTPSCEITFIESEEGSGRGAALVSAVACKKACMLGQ
T1 sequence (Q14397 whole entry, looked up): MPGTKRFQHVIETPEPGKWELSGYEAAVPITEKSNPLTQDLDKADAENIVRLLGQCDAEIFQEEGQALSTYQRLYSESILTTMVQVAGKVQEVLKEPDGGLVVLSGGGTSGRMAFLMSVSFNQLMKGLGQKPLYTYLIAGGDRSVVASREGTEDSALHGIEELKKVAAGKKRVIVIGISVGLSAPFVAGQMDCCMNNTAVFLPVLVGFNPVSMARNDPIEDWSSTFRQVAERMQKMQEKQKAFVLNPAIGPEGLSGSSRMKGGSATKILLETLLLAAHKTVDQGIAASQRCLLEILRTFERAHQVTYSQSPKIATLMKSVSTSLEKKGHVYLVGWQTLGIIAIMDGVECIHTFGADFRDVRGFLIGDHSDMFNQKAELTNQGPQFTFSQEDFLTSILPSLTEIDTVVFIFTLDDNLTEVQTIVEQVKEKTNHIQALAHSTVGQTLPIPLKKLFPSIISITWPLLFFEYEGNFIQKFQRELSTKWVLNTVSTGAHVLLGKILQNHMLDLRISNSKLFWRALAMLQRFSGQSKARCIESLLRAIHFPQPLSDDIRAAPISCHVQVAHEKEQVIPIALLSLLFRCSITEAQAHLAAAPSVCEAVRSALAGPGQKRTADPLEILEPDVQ

For `Clc1ccccc1C(c1ccccc1)(c1ccccc1)n1ccnc1`, the Potency result in assay [1], in assay [2], in [10] and in assay [11] was “inactive” throughout. The Potency was 2.51 µM (active) and 2.09 µM (active) in [3]; 20.9 µM (active) in assay [12]. The parasite growth, % of DMSO control in assay [4] is 4.91%. Further, in assay [5], the parasite growth remaining, % of DMSO control (lower = more inhibition) was found to be 6.19%. In [6], this molecule came in with a parasite growth, % of control (lower = inhibition) of 11%. In addition, the growth, % of control in assay [7] was found to be 5.57%. Further, the cell viability, % of control (lower = more cytotoxic) in [8] came to 52.9%. The viability (% of control) in [9] was found to be 74%.

Regarding `COc1ccc2[nH]cc(CCNC(C)=O)c2c1`, the Potency result in assay [2], in assay [14], in assay [10] and in assay [11] was “inactive” each time. Moreover, the max response in [3] was 6.15% (inactive) and 3.87% (inactive); in assay [13], -9.99% (inactive) and -9.18% (inactive) and -3.1% (inactive). In addition, the parasite growth, % of DMSO control in assay [4] was 89.5% and 101%. In addition, the parasite growth remaining, % of DMSO control (lower = more inhibition) in [5] was 107% and 104%. The parasite growth, % of control (lower = inhibition) in assay [6] is 89.3% and 83%. Also, in assay [7], the growth, % of control is 79.2% and 70.9%. Moreover, the cell viability, % of control (lower = more cytotoxic) in assay [8] was 132%. In addition, the viability (% of control) in [9] is 65.3%. Also, the Potency in [15] was 1.18 µM (active); in [12] it was 1.05 µM (active); in assay [16] it was 2.96 µM (active); in assay [17], 3.32 µM (active).

Take `CS(=O)(=O)Nc1ccc([N+](=O)[O-])cc1Oc1ccccc1`: the Potency result in assay [2], in [10] and in assay [11] was “inactive” in each case. Also, the max response in [3] is -0.179% (inactive) and 5.92% (inactive). Besides, the parasite growth, % of DMSO control in assay [4] came out at 87.3%. In [5], the parasite growth remaining, % of DMSO control (lower = more inhibition) was 94.3%. This molecule also displayed a parasite growth, % of control (lower = inhibition) in [6] of 84.4%. Further, in [7], the growth, % of control came to 92.7%. Besides, the cell viability, % of control (lower = more cytotoxic) in assay [8] stood at 111%. Further, the viability (% of control) in assay [9] was 17%. Further, the Potency was 16.6 µM (active) in assay [12], 16.6 µM (active) in assay [16] and 14.8 µM (active) in assay [17].

For `COc1cc2c(c(OC)c1OC)-c1ccc(OC)c(=O)cc1[C@@H](NC(C)=O)CC2`, the Potency entry in [1], in assay [2], in assay [14], in assay [10], in assay [11] and in assay [15] was “inactive” in each case. The Potency entry in [12], in assay [16] and in [17] was “inactive” each time. In addition, the max response in assay [3] was -10.9% (inactive) and -1.99% (inactive); in assay [13] it was -13.3% (inactive) and -14.4% (inactive) and -4% (inactive). Besides, the cell viability, % of control (lower = more cytotoxic) in assay [8] came out at 10.1%. In assay [9], this molecule gave a viability (% of control) of 11.2%.

Take `Cn1ccc2cc3c(cc21)CCN3C(=O)Nc1cccnc1`: the Potency result in assay [1], in assay [2], in assay [10] and in [11] was “inactive” throughout. In assay [3], the max response is 16% (inactive) and 23.5% (inactive). Also, in assay [18], the remaining parasite growth % (stronger effect = lower value) turned out to be 25%. Besides, in assay [19], the activity, percent of control was 23%. The molecule further showed a parasite growth, % of DMSO control in assay [4] of 23.4%. In addition, the parasite growth remaining, % of DMSO control (lower = more inhibition) in assay [5] came to 72.7%. The parasite growth, % of control (lower = inhibition) in [6] is 13.8%. This molecule also displayed a growth, % of control in assay [7] of 56%. The cell viability, % of control (lower = more cytotoxic) in assay [8] is 100%. Also, in [9], the viability (% of control) is 69.5%. For the same molecule, the Potency in [15] was 16.6 µM (active); in [12] it was 23.5 µM (active).

With `CN(C)CCOC(c1ccccc1)c1ccccc1`, the Potency entry in [1], in assay [2], in assay [14], in [10], in [11] and in assay [16] was “inactive” in each case. The max response is -13.8% (inactive) and 10.9% (inactive) in assay [3]; -15% (inactive) in [13]. The remaining parasite growth % (stronger effect = lower value) in assay [18] is 85.5%. In [19], this molecule came in with an activity, percent of control of 32.1%. The molecule also registered a parasite growth, % of DMSO control in assay [4] of 90.6%. The parasite growth remaining, % of DMSO control (lower = more inhibition) in assay [5] stood at 39.2%. The molecule further had a parasite growth, % of control (lower = inhibition) in assay [6] of 41.2%. In [7], this molecule showed a growth, % of control of 100%. For the same molecule, in [8], the cell viability, % of control (lower = more cytotoxic) turned out to be 136%. The viability (% of control) in [9] turned out to be 38.8%.

Regarding `NC12CC3CC(CC(C3)C1)C2`, the Potency entry in assay [2], in assay [10] and in [11] was “inactive” throughout. The max response in assay [3] is -8.46% (inactive). Further, the parasite growth, % of DMSO control in assay [4] was 11.2%. For the same molecule, the parasite growth remaining, % of DMSO control (lower = more inhibition) in assay [5] was determined as 72%. This molecule displayed a parasite growth, % of control (lower = inhibition) in assay [6] of 25.9%. In addition, in assay [7], the growth, % of control was 4.58%. Also, the cell viability, % of control (lower = more cytotoxic) in [8] worked out at 60.9%. In addition, the viability (% of control) in [9] came to 9.3%. In [12], the Potency was 26.4 µM (active).
